# The full list was thinned out, with hits kept by preference.
# Tb PYK inh: inhibitors of Trypanosoma brucei pyruvate kinase. 410,000 compounds, 0.12% hits. Potency, µM (doses to about 76.8 µM), without a hit: at the highest dose activity, negative = inhibition, usual class: inhibitors. AID 624173. Q57TT1. TbPYK enzyme, Kinase-Glo Plus ATP luminescence, 45 min; also: potency is read from the fitted curve at half-maximal effect; % is scaled to controls: 0 for no effect and ±100 for the full control effect; nearly all actives have a fitted effect of over 50% in size
#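 TbPYK + substrate in 50 mM TEA pH 7.2, 100 mM KCl, 10 mM MgCl2, 0.05% BSA, 0.01% Tween-20; cpd pinned; ADP 130 uM final; 45 min RT; Kinase-Glo Plus 10 min; luminescence endpoint.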
# Sm TGR block: inhibitors of Schistosoma mansoni thioredoxin glutathione reductase. Q962Y6. purified TGR, DTNB reduction, TNB absorbance 405 nm. Potency, µM (series often up to 114 µM), without a hit: at the highest dose activity change, negative = inhibition, hits mostly inhibitors. 360,000 compounds, 3% hits. AID 485364; also: potency is read from the fitted curve at half-maximal effect; % is scaled to controls: 0 for no effect and ±100 for the full control effect; nearly all actives have a fitted effect of over 60% in size
#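 Kinetic colorimetric format: TGR-catalysed, NADPH-driven DTNB reduction monitored via TNB absorbance. Enzyme dispensed at 20 nM; compound exposure 15 min at room temperature before reaction start.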
# Cycloheximide cs: counter-screen for Shiga toxin inhibitors: cycloheximide protein synthesis inhibition; cell reporter, cycloheximide protein synthesis inhibition counterscreen; max response, %; 300,000 compounds, 12% hits; AID 2314; in the data active = max response mostly above about 13%, no sharp cut-off; inactive = mostly below about 14%; also: read at 38.3 µM for the half of the compounds with a filed dose; 0% is about no effect
# FBPA Giardia inh: Giardia lamblia aldolase inhibition | A8B2U2 | Potency, µM (highest dose often 59.6 µM), for the others: at the highest dose activity, negative = inhibition, most hits filed as inhibitors | 290,000 compounds, 0.71% hits | purified Giardia FBPA; also: potency is read from the fitted curve at half-maximal effect; % is scaled to controls: 0 for no effect and ±100 for the full control effect; nearly all actives have a fitted effect of over 55% in size
#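 Giardia FBPA (40 nM reagent) was preincubated 10 min at RT with compound (up to 57.5 uM final), then substrate plus GAPDH/TPI/NAD/arsenate coupling system with diaphorase/resazurin was added; resorufin fluorescence (525/598 nm) was read after 20 min.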
# LmPK inhibitor: inhibitors of Leishmania mexicana pyruvate kinase | purified LmPK, Kinase-Glo ATP luminescence, 1 h | 290,000 compounds, 0.37% hits | Potency, µM (titrated, usually from 57.5 µM), without a hit: top-dose activity change, negative = inhibition, most hits filed as inhibitors; also: potency is read from the fitted curve at half-maximal effect; % is scaled to controls: 0 for no effect and ±100 for the full control effect
# Target sequence (Q27686 whole entry, looked up): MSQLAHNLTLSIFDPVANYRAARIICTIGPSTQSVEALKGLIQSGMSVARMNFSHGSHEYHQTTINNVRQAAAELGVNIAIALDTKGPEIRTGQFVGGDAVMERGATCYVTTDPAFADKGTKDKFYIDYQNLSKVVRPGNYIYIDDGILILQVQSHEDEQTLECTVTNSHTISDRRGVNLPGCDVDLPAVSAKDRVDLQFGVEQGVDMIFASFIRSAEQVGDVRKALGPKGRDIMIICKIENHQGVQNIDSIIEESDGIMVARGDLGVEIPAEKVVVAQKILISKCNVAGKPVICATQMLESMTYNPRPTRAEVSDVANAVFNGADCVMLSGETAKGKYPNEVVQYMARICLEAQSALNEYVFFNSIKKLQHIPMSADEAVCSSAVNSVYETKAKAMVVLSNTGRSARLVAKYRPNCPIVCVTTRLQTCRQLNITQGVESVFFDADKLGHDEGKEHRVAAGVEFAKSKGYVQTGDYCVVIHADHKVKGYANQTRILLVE
#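 In 50 mM imidazole pH 7.2 with 7 mM MgCl2, LmPK (0.1 nM) turned over PEP (0.5 mM) and ADP (0.1 mM) for 1 h at room temperature. Luciferase read-out of ATP.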
# Shiga toxin inh: Shiga toxin inhibition; inhibition, % at 38.7 µM; AID 2315; 290,000 compounds, 9.2% hits; Vero cells, Shiga toxin protein synthesis inhibition reporter; in the data active = inhibition mostly above about 28%, no sharp cut-off; inactive = mostly below about 43%; also: 0% is about no effect
# * marks the source's active call; other numbers are inactive results; ? = inconclusive; · = not tested or not shown; + = active, no number; [ ] = another dose, or the depositor's remark. Unless noted, calls follow the shape of the dose curve; as a rule, active = well fitted curve in the direction sought with a large enough effect; inconclusive = small, poorly fitted or top-dose-only effect, or another doubt; inactive = no such curve, though single readings can be large; an effect the other way counts as inactive or inconclusive.
SMILES,Tb PYK inh,Sm TGR block,Cycloheximide cs,FBPA Giardia inh,LmPK inhibitor,Shiga toxin inh
CC1CCC2(CC1)NC(=O)N(CC(=O)Nc1ccc3c(c1)OCCO3)C2=O (stereo not drawn),4%,-3%,41*,4%,2%,71*
CC(C)N(Cc1cn(C)nc1-c1cccc(Cl)c1)Cc1nccn1C,0%,-11%,-2,3%,2%,-4
Cc1ccc(S(=O)(=O)c2nc(-c3ccccc3F)oc2N2CC(C)OC(C)C2)cc1 (stereo not drawn),-4%,20µM*,0,-2%,1%,-11
CCC(=O)Nc1ccc(NC(=O)c2ccc3ccccc3c2)cc1,-4%,-1%,10,10%,3%,·
O=C1C2C3C=CC(CC3)C2C(=O)N1/N=C/c1ccco1 (stereo not drawn),2%,-13%,17*,0%,12%,26
COc1ccc(CCN(C)C(=O)c2ccc(S(=O)(=O)NCc3ccco3)cc2)cc1OC,-1%,-29%,55*,-1%,0%,81*
O=C(Nc1ccc2c(c1)OCO2)Nc1ccccn1,-6%,-10%,55*,-19%,-6%,99*
O=C(Cn1ncc(Cl)c(Cl)c1=O)N1CCOCC1,1%,-29%,23*,4%,1%,38*
Cn1ccnc1SCC(=O)Nc1cc(C(F)(F)F)ccc1N1CCOCC1,-1%,-8%,-1,1%,-1%,-9
CCOc1ccccc1NC(=O)c1cn(C2CCCCC2)c(=O)c2c1c1ccccc1n2C,1%,1%,·,·,·,·
CCC(=O)OCCNc1cc(Sc2nccn2C)c2nonc2c1[N+](=O)[O-],32%,0.71µM*,-6,-6%,2%,-10
CC(=O)c1cccc(NC(=O)C2(C)Cc3c(-c4ccccc4)ccnc3O2)c1 (stereo not drawn),-6%,·,·,·,·,·
O=C1C(Cl)=C(NCCCO)C(=O)c2ccccc21,-9%,33%,14*,?,-12%,13
CCc1ccc(NC(=O)CO/N=C(\C)c2cc3ccccc3o2)cc1,-6%,-18%,-2,-6%,7%,-21
CC1CCC2(CC1)NC(=O)N(CC(=O)Nc1sc3c(c1C(N)=O)CCC3)C2=O (stereo not drawn),-6%,40µM*,-1,?,3%,15
Clc1ccc(/C=N/NC(=Nc2ccccc2)c2ccccn2)c(Cl)c1,1%,-7%,41*,3%,1%,124*
COc1ccc(CNC(=O)Cn2c(=O)nc(-c3ccccc3)c3ccccc32)cc1OC,-7%,1%,·,·,·,·
CCN(C(=O)COC(=O)CCc1c[nH]c2ccccc12)c1c(N)n(Cc2ccccc2)c(=O)[nH]c1=O,2%,-10%,·,·,·,·
COc1ccc(CCNC(=O)CCCn2c(=O)c3ccccc3n(Cc3ccccc3C)c2=O)cc1OC,-5%,-4%,·,·,·,·
CC(CN1CCOCC1)OC(=O)c1cccc(Br)c1 (stereo not drawn),-10%,17%,-2,-2%,1%,21
Clc1ccc(-c2nnc(-c3ccccc3)o2)c(Cl)c1,0%,0%,51*,5%,-30%,119
O=c1c2c([N+](=O)[O-])cc([N+](=O)[O-])cc2sn1-c1ccc(Br)cc1,4µM*,?,1,?,1%,-7
CC1(C)CC(=O)C(C(N)=NC(=O)c2ccccc2)=C(O)C1,-7%,7%,39*,-1%,0%,70*
CCOC(=O)c1nc(Nc2cc(Cl)ccc2OC)c2ccccc2n1,-2%,1%,1,12%,-4%,-6
COc1cc(NC(=O)C(C)C)ccc1NC(=O)c1cc2ccccc2o1,-3%,4%,24*,3%,-5%,40*
SMILES,Tb PYK inh,Sm TGR block,Cycloheximide cs,FBPA Giardia inh,LmPK inhibitor,Shiga toxin inh
CC(C)OCCCN1C(=O)c2[nH]nc(-c3ccccc3O)c2C1c1cccc(OCc2ccccc2)c1 (stereo not drawn),-1%,13%,·,·,·,·
c1csc(-c2noc(CN3CCOCC3)n2)c1,3%,5%,31*,4%,-5%,41*
Cc1scc(-c2n[nH]c(=S)n2C(C)c2ccccc2)c1C (stereo not drawn),2.2µM*,3%,-3,0%,13µM*,-16
C=CCc1ccc(O)c(-c2ccc(O)c(CC=C)c2)c1,3%,45µM*,5,-10%,4%,27
CC(C)C[C@H](NC(=O)[C@H](Cc1ccccc1)NC(=O)c1cnccn1)B(O)O,0%,·,·,·,·,·
CCN(CC)CCN=c1c(C)nc(C#N)c(N)n1O,6%,·,·,·,·,·
O=C(N/N=C/c1cc(Br)cc([N+](=O)[O-])c1O)c1ccc(NC(=O)c2ccc(F)cc2)cc1,4%,-24%,-1,?,-7%,-4
Cc1cc(/C=N/n2cnnc2)c(C)n1-c1ccc(OCc2ccc(Cl)cc2)cc1,7%,0%,52*,-5%,0%,92*
CNS(=O)(=O)c1cn(CC(=O)Nc2cccc(C(F)(F)F)c2)cc1S(=O)(=O)NC,1%[15.4 µM],0%,·,·,·,·
Cc1c(C(=O)Nc2ccncc2)sc2nc(-c3ccccc3)cn12,2%,-2%,18*,-13%,-19%,22
Cc1cc(N2CCN(C)CC2)nc2ccc(NC(=O)c3ccccc3F)cc12,-6%,8%,37*,-3%,3%,72*
c1ccc(CN2CCc3nc4ccccc4cc3C2)cc1,5%,1%,26*,-1%,-3%,59*
COc1ccc(-n2cnnc2SCC(=O)NC2CCCCC2)cc1,3%,·,·,·,·,·
COc1ccc(CNC(=O)COC(=O)c2ccc3ccccc3n2)cc1,-3%,·,·,·,·,·
COc1cccc(C(=O)N2CCC(CCC(=O)Nc3cccc(C)c3)CC2)c1,1%,-3%,8,-3%,4%,4
COc1cc(/C=N/OCC(=O)NC2CCCCC2)ccc1OCc1ccccc1,-8%,4%,55*,1%,-1%,152*
CC(C)C(NC(=O)c1ccco1)C(=O)NCc1ccc(C(=O)O)cc1 (stereo not drawn),1%,-5%,-4,-3%,-3%,-8
COC(=O)c1c(NC(=O)CN2CCN(c3ncccn3)CC2)sc(C(N)=O)c1C,-7%,0%,-5,-8%,-4%,12
O=C(NCc1ccco1)c1cccc(Nc2nc3ccc(Br)cc3[nH]2)c1,2%,1%,10,12%,6%,0
CCOC(=O)/C=C/C(=O)Nc1cccc([N+](=O)[O-])c1,?,0.71µM*,38*,-6%,-4%,49
C=CCn1c2ccccc2c(=O)c2cc(C#CC[C@@H](C)O)ccc21,-1%,50µM*,·,·,·,·

# Bioassay records as filed in PubChem.
